Experimental data as given in PubChem BioAssay AID686971 (National Center for Advancing Translational Sciences (NCATS), 2013).
The campaign covered roughly 360,000 compounds. About 7,500 (2.1%) were called active. Not shown: some 8% with an inconclusive outcome. The list comes from a sample in which actives are over-represented; it also holds similar structures and randomly drawn compounds. Unmarked numbers belong to inactive results. The call rests on the fitted dose curve; in most records, active means well fitted cell-killing curve with a large enough effect; inconclusive means small, poorly fitted or top-dose-only effect, or effect the other way, or another doubt; inactive means no such curve, though single readings can be large or run the other way.
Potency means the concentration at half of the fitted maximal effect.

Test: qHTS for induction of synthetic lethality in tumor cells producing 2HG: qHTS for the HT-1080-IDH1KD cell line;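 on activity, negative = toxicity: 0% = DMSO wells and -100% = cell-free medium wells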
Settings: HT-1080 IDH1 knockdown viability, ATP luminescence, 48 h; series mostly up to 46.1 µM; activity, negative = toxicity: at the top concentration
Summary of the method: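 IDH1KD HT-1080 cells, 750/well, RPMI + 5% FBS; compound pinned after 2 h settling; 48 h, 37 °C; CellTiter-Glo luminescence; % activity normalised to DMSO and no-cell wells; curves fitted, classed by r2 and efficacy.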
In the case of CC1(C)Cc2cccc(OCC(=O)NCc3ccccc3)c2O1, the “activity, negative = toxicity” value is reported as -3.39%. With N#Cc1c(NC(=O)CCCl)sc2c1CCCCC2 the Potency was 23.1 µM (active). In the case of O=c1c2sccc2nc(SCc2cc(=O)n3ccccc3n2)n1-c1ccc(Br)cc1, the “activity, negative = toxicity” value is reported as -11.7%. In the case of Cc1cccc(-c2nc(Nc3ccc(O)cc3)c3ccccc3n2)c1, the Potency is reported as 11.6 µM (active). With CCN(CC)C(=O)C(C)N1c2cccc3cccc(c23)S1(=O)=O (stereo unspecified) the “activity, negative = toxicity” value was 0.219%. With COc1ccc(/C=N/NC(=O)CNC(=O)c2ccc(S(=O)(=O)N3CCCC3)cc2)c(OC)c1 the “activity, negative = toxicity” value was -1.07%. For O=C(Nc1cccc2ccccc12)c1[nH]c(-c2ccccc2)c2c1C(=O)N(C1CC1)C2=O, the “activity, negative = toxicity” value was 16.8%. In the case of COc1cc(/C=N\NC(=O)C2C(=O)NCC2c2ccccc2)cc(OC)c1O (stereo unspecified), the “activity, negative = toxicity” value is reported as 2.02%. With CCCC(=O)N1CCC1(C)C(=O)NCc1ccc(SC)cc1 (stereo unspecified) the “activity, negative = toxicity” value was 18.2%. In the case of COCCNC(=O)C1CCCN(Cc2ccccc2Cl)CC1 (stereo unspecified), the “activity, negative = toxicity” value is reported as 1.46%. For CCOc1ccccc1N1CCN(C(=O)COc2ccc3c(C)cc(=O)oc3c2)CC1, the “activity, negative = toxicity” value was -13.8%. For O=C(COC(=O)CCc1c[nH]c(=O)[nH]1)Nc1ccccc1Cl, the “activity, negative = toxicity” value was -0.0015%. For COc1cc(C#Cc2ccc3cc(CCCO)oc(=O)c3c2)cc(OC)c1, the Potency was 2.06 µM (active). With COc1ccccc1CNC(=O)c1cc(=O)c2ccccc2o1 the “activity, negative = toxicity” value was -3.19%. For Cc1ccc(NC(=O)[C@H](Cc2ccccc2)NC(=O)CC[C@H]2O[C@@H](n3ccc(=O)[nH]c3=O)[C@H](O)[C@@H]2O)cc1C, the “activity, negative = toxicity” value was 7.02%. With CC(=O)NC(c1ccccc1)c1nc(-c2cccc(C(C)C)c2)cs1 (stereo unspecified) the “activity, negative = toxicity” value was -0.585%. With COc1ccc(-c2nnc(SC(=O)N3c4ccccc4Sc4ccccc43)o2)cc1 the Potency was 11.2 µM (active). In the case of O=C(NCc1cccnc1)c1cc(C2CCCN(C(=O)CCCc3ccccc3)C2)on1 (stereo unspecified), the “activity, negative = toxicity” value is reported as 14%. In the case of Oc1cc2c(cc1O)CN(C(=S)NCCc1ccc(Cl)cc1)CCC2, the Potency is reported as 39.8 µM (active). In the case of Cc1ccc(-n2ncc3c2CCCC3NC(=O)c2cnccn2)cc1C (stereo unspecified), the “activity, negative = toxicity” value is reported as -13.4%. In the case of O=C(N[C@H]1CC[C@H](CC(=O)N2CCCCC2)O[C@@H]1CO)c1cccc(F)c1, the “activity, negative = toxicity” value is reported as 26%. With O=C(COC(=O)c1ccccc1O)NCc1ccco1 the “activity, negative = toxicity” value was 11.6%. With CCNC(=O)C1(C)CCCN(C(=O)c2c(C)noc2C)C1 (stereo unspecified) the “activity, negative = toxicity” value was 2.57%. In the case of OCCCNc1nccc(-c2cc(Nc3cccc(Cl)c3)ncn2)n1, the “activity, negative = toxicity” value is reported as -29.6%. With CCCCN1C(=O)C(CC(=O)NCc2cccs2)CC(C(=O)N2CCCCCC2)=C1C (stereo unspecified) the “activity, negative = toxicity” value was 15.9%. In the case of COc1ccc(/C=C/C(=O)Nc2ccc(C34CC5CC(CC(O)(C5)C3)C4)cc2)cc1OC, the Potency is reported as 2.59 µM (active). In the case of CC(=O)Nc1cc(-c2ccc(N3CCN(C)CC3)cc2)cn2c(-c3cccc(C(=O)N(C)C)c3)cnc12, the “activity, negative = toxicity” value is reported as 2.62%. In the case of O=C(Nc1ccc(N2CCOCC2)cc1)c1cccc2c(-c3ccc(F)c(F)c3)coc12, the “activity, negative = toxicity” value is reported as -2.43%. For CCOC(=O)c1c(C)[nH]c(C)c1C(=O)COC(=O)/C=C/c1cccc([N+](=O)[O-])c1, the “activity, negative = toxicity” value was -1.39%. With CNc1cnc(-c2cc(OC)c(OC)c(OC)c2)cn1 the “activity, negative = toxicity” value was 17.9%. For Cc1ccc(NNC(=O)c2cccs2)cc1Cl, the Potency was 5.8 µM (active).
